Measurements reported in the supplement of paper PMC9433436.
± gives the standard deviation of the averaged measurements. In all, about 4,100 sequences were measured (“relative kcat/Km (krel) vs genomic leader AAAGAU”: median about 1.7, highest 2% from about 6.5 on). What follows is part of a selection rich in the highest values, with near analogues and random picks from the rest.

Biological target: T1, E. coli RNase P holoenzyme (M1 P RNA + rnpA protein) (UniProt P0A7Y8)
T1 sequence: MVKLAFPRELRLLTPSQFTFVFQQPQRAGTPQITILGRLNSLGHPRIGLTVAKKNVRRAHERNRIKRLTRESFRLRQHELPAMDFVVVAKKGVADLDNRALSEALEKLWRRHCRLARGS
Assay: relative kcat/Km (krel) vs genomic leader AAAGAU (relative (reference leader = 1)); higher = faster RNase P cleavage
Description: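 HTS-Kin: a pool of ptRNA-Met (21C construct) with all 4096 combinations of 5' leader nucleotides N(-6) to N(-1) was processed in vitro by E. coli RNase P (P RNA + rnpA/C5 protein) under multiple-turnover conditions at 37 C, pH 8, 17.5 mM MgCl2. Residual substrate was Illumina-sequenced at several fractions reacted, and relative kcat/Km (krel) was computed by internal competition kinetics, calibrated to the genomic leader (AAAGAU = 1). The listed hexamer is the varied N(-6)..N(-1) leader (DNA letters), and it sits between a fixed 5' stem-loop flank (GCAUGCACGAAAGUGCGUGCUAUGAA) and the mature tRNA-Met starting GGCUACGUAGCUCAGUUGG. Two technical replicates are averaged.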

[1] = fraction of substrate reacted: ~9-10% (9.79% repeat 1, 9.1% repeat 2)
[2] = fraction of substrate reacted: ~13-16% (15.68% repeat 1, 13.17% repeat 2)
[3] = fraction of substrate reacted: ~26-29% (28.66% repeat 1, 26.4% repeat 2)

Sequence	relative kcat/Km [1]	relative kcat/Km [2]	relative kcat/Km [3]
ATCAAT	3.19 ± 0.91	4.2 ± 0.86	6.65 ± 3.1
ACAAAC	1.92 ± 1.6	1.88 ± 1.1	2.42 ± 0.36
GGTCGC	1.81 ± 0.88	2.0828 ± 0.002	3.37 ± 1.1
ATATAC	3.5 ± 2.1	3.99 ± 0.01	6.02 ± 2.1
TCATAA	3.15 ± 1.2	4.17 ± 0.67	5.77 ± 2.2
GCACGC	–	–	1.29 ± 1.2
CTCATT	3.69 ± 1.4	5.23 ± 0.62	7.36 ± 3
CTTTTT	2.99 ± 1.5	3.27 ± 0.75	4.46 ± 1.3
TTATAT	4.62 ± 2	5.95 ± 0.72	8.54 ± 4
GGTAGA	2.41 ± 0.65	2.19 ± 0.26	3.13 ± 1.6
CTCAGG	1.96 ± 1.2	1.21 ± 0.29	2.45 ± 0.18
CATCCC	2.17 ± 1.8	2.06 ± 1.1	1.96 ± 0.22
AAGATG	–	–	0.939 ± 0.44
TGCAAC	1.87 ± 0.58	1.45 ± 0.22	2.22 ± 0.84
TCCATG	–	1.42 ± 0.26	3.46 ± 0.3
AACGTG	–	–	0.741 ± 0.57
AGCACC	2.38 ± 0.45	2.12 ± 1.5	3.05 ± 1.8
TTCGCG	–	2.32 ± 0.79	3.87 ± 0.24
GCTCGC	1.28 ± 1.3	1.58 ± 0.13	1.96 ± 0.049
GAACAG	–	0.667 ± 0.64	1.66 ± 0.19
GGCACC	1.52 ± 1.3	1.01 ± 0.24	2.04 ± 0.18
CTCTGG	0.652 ± 0.17	–	1.31 ± 0.49

Sequence	relative kcat/Km [1]	relative kcat/Km [2]	relative kcat/Km [3]
TCCTAC	4.6 ± 1.6	5.74 ± 0.95	9.69 ± 4.1
TGCCGA	2.99 ± 0.37	2.99 ± 1.4	4.69 ± 1.9
CACTGT	1.07 ± 0.037	0.947 ± 0.35	1.51 ± 1.1
GTGAAC	1.89 ± 0.25	2.27 ± 0.31	2.83 ± 0.88
TCCAGA	3.25 ± 0.89	4.62 ± 0.77	7.93 ± 2.3
GCCAAG	0.818 ± 0.62	0.757 ± 0.36	2.63 ± 0.93
GGGATG	0.585 ± 0.41	–	0.779 ± 0.15
AGCTAA	3.22 ± 1.8	3.61 ± 1	5.8 ± 3
AATCAC	2.09 ± 1.1	2.63 ± 0.078	4.12 ± 1.3
GACGAA	3.75 ± 1.5	6.07 ± 1.1	8.11 ± 2.6
CGCTAA	3.07 ± 0.43	3.99 ± 1.2	5.96 ± 2.3
GTCTTG	2.05 ± 1.9	1.96 ± 0.21	3.58 ± 0.69
GTCTGA	3.86 ± 1.8	4.82 ± 1.2	6.97 ± 2.6
AGTTCT	2.55 ± 0.89	3.08 ± 1.2	4.6 ± 1.6
TACTTC	4.11 ± 1.8	4.99 ± 1.3	6.85 ± 2.9
TGCAAA	0.962 ± 0.78	1.86 ± 0.54	2.7 ± 1.3
ATCGAA	3.16 ± 0.35	5.71 ± 1.4	8.19 ± 3.6
ATTTAT	3.82 ± 1.8	4.84 ± 0.46	7.02 ± 3
GAGCAG	–	0.164 ± 0.047	1.27 ± 0.062
TTGTAC	3.78 ± 0.42	4.71 ± 1.3	7.05 ± 2.9
ATTTAA	3.55 ± 1.8	4.39 ± 0.62	5.24 ± 1.9
CGACAT	3.05 ± 0.3	3.54 ± 1.1	4.82 ± 1.8

Sequence	relative kcat/Km [1]	relative kcat/Km [2]	relative kcat/Km [3]
TGAATC	1.86 ± 0.16	1.84 ± 0.4	2.53 ± 0.78
AACTAA	2.93 ± 0.16	4.29 ± 1.7	6.5 ± 3.1
ATCCGT	–	–	2.3 ± 2.1
GACAGG	–	–	1.2 ± 0.042
TGCCAA	3.18 ± 1.1	2.55 ± 0.62	4.09 ± 1
GCCGAC	2.64 ± 1.3	3.49 ± 0.69	5.36 ± 2.2
CATTCA	2.03 ± 0.96	2.26 ± 0.27	2.76 ± 0.83
TTCGCC	4.66 ± 1.2	6.09 ± 1.6	9.48 ± 3.8
CCTTAT	3.19 ± 0.95	4.47 ± 0.36	6.48 ± 2.4
AGTCAA	2.58 ± 0.11	4 ± 1.2	6.05 ± 2.9
TCCCAT	4.48 ± 2.4	5.74 ± 1	8.73 ± 3.7
TTCTTA	4.55 ± 1.2	5.9 ± 0.59	7.98 ± 3.2
TGCTAC	2.42 ± 1.5	2.16 ± 0.89	4.62 ± 2.6
TAAAGG	–	–	0.833 ± 0.34
TGCTGT	–	0.877 ± 0.71	1.11 ± 1.1
CACGGA	–	–	0.766 ± 0.63
ACCTCA	3.35 ± 1.8	3.24 ± 0.27	4 ± 1.2
GGTTAC	0.591 ± 0.54	1.09 ± 0.22	2.13 ± 0.98
CCCTAT	3.137 ± 0.006	5.47 ± 1.1	7.09 ± 3.1
GCTGCC	1.37 ± 0.5	0.461 ± 0.12	0.965 ± 0.29
AAATAT	1.72 ± 0.35	3.11 ± 0.79	4.74 ± 2.4
CGCGCA	1.86 ± 0.068	2.64 ± 0.045	3.31 ± 0.91

Sequence	relative kcat/Km [1]	relative kcat/Km [2]	relative kcat/Km [3]
GTCTAG	3.54 ± 2.5	3.25 ± 0.17	5.81 ± 1.6
ACGTTG	–	–	1.56 ± 0.44
CTCCTT	3.67 ± 1.4	4.28 ± 0.77	6.06 ± 2.3
CTCCCT	3 ± 0.57	3.57 ± 0.86	4.86 ± 2.1
ATCGTA	3.1 ± 0.36	3.67 ± 0.92	5.45 ± 2.6
CCACCC	2 ± 0.12	1.27 ± 0.51	2.49 ± 0.73
TGGTAG	–	–	0.538 ± 0.38
CTTAGC	2.96 ± 1.3	3.29 ± 1.3	3.62 ± 0.95
AACTCT	2.76 ± 1.1	3.3 ± 0.76	4.39 ± 1.2
TAGTAC	4.35 ± 1.3	5.28 ± 0.82	7.85 ± 3.4
CCGATG	–	–	1.14 ± 0.71
ATGCAG	–	0.709 ± 0.22	0.668 ± 0.4
GCGTAC	2.64 ± 0.68	1.98 ± 0.25	3.77 ± 1.5
ACCTGC	3.58 ± 3.5	3.61 ± 2.3	5.37 ± 2.5
CAGTGA	1.48 ± 0.7	2.14 ± 0.58	3.05 ± 0.86
TGGCGG	0.44 ± 0.28	–	0.962 ± 0.067
AATTTA	1.65 ± 0.69	1.63 ± 0.14	2.33 ± 0.76
TACGAG	–	1.58 ± 0.12	3.95 ± 1.1
TCGGGC	–	–	1.18 ± 0.74
AGTACT	2.34 ± 1.3	2.42 ± 0.095	3.74 ± 1.6
TATTAA	4.01 ± 2.3	5.12 ± 0.072	6.96 ± 2.6
CTCAAT	4.23 ± 0.85	5.46 ± 1.7	7.66 ± 3.5

Sequence	relative kcat/Km [1]	relative kcat/Km [2]	relative kcat/Km [3]
TGGGAA	–	1.31 ± 0.98	1.24 ± 0.69
TCCGAC	3.47 ± 0.1	4.91 ± 1.2	7.68 ± 3
GAGGTG	–	–	0.61 ± 0.57
AATGTT	0.792 ± 0.16	0.821 ± 0.55	1.29 ± 0.62
TTCTAT	5.38 ± 0.96	7.59 ± 1.6	10.5 ± 4.7
CACTCT	3.97 ± 1.4	4.52 ± 0.75	6.37 ± 2.3
AGTTAC	3.18 ± 1.6	5.31 ± 0.22	7.26 ± 2.7
AGTCGA	2.68 ± 0.35	3.65 ± 1.2	5.59 ± 2
ACTCGT	–	–	2.02 ± 1.7
TGGACC	0.825 ± 0.51	0.618 ± 0.3	0.551 ± 0.0088
ACCGCC	2.87 ± 1.1	2.93 ± 0.072	4.69 ± 1
GATTAT	3.36 ± 0.24	4.67 ± 0.86	7.25 ± 3.7
TGCATT	0.949 ± 0.79	1.93 ± 1.2	2.68 ± 1.7
CGCTAC	3.79 ± 0.67	4.78 ± 2.6	6.76 ± 2.8
TTCAGG	1.31 ± 0.71	1.12 ± 0.87	2.76 ± 0.9
ATAAGA	1.69 ± 0.23	2.23 ± 0.39	3.63 ± 1.3
TTCCGA	4.31 ± 1.2	6.28 ± 2	9.5 ± 4.6
CCACCG	–	–	1.08 ± 0.58
GCCATC	2.88 ± 0.72	3.43 ± 1.3	4.62 ± 1.3
